Only a selection was taken, and hits are over-represented in it overall.
SARS PLpro yeast: inhibitors of SARS-CoV papain-like protease in yeast; AID 485353; S. cerevisiae expressing SARS-CoV PLpro, growth rescue; 330,000 compounds, 0.19% hits; Potency, µM (series often up to 32.9 µM), usual class: activators; further: nearly all actives have a fitted effect of over 55% in size
CHX counter: affects cycloheximide protein synthesis inhibition readout, counter-screen. max response, %. AID 2314. cell reporter, cycloheximide protein synthesis inhibition counterscreen. 300,000 compounds, 12% hits; in the data active means max response mostly above about 13%, no sharp cut-off; inactive means mostly below about 14%; further: read at 38.3 µM for the half of the compounds with a filed dose
LmPK inhibitor: blocks Leishmania mexicana pyruvate kinase activity. Q27686. purified LmPK, Kinase-Glo ATP luminescence, 1 h. Potency, µM (titrated, usually from 57.5 µM), actives largely listed as inhibitors. 290,000 compounds, 0.37% hits. AID 1721; active means well fitted curve in the direction sought with a large enough effect; inconclusive means small, poorly fitted or top-dose-only effect, or another doubt; inactive means no such curve, though single readings can be large; an effect the other way counts as inactive or inconclusive
Target sequence (Q27686 whole entry, looked up): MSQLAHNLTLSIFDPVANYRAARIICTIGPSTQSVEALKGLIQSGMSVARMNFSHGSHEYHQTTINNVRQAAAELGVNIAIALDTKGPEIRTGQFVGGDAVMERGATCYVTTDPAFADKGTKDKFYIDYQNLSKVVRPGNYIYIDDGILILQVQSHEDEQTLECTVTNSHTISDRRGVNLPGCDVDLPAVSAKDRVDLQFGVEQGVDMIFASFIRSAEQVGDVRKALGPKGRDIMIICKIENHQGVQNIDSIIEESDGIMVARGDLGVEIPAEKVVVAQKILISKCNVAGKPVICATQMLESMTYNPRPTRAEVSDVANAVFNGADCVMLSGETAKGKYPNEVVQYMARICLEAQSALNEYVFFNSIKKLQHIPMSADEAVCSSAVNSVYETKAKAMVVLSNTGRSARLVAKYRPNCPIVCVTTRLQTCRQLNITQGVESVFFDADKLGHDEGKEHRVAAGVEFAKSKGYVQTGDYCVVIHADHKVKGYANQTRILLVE
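Pyruvate kinase activity monitored as ATP production (luciferase luminescence). Conditions: 0.1 nM enzyme, 0.5 mM PEP, 0.1 mM ADP, 1 h, RT; normalized against uninhibited and no-enzyme wells.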
TbPYK inhibitor: blocks Trypanosoma brucei pyruvate kinase; Q57TT1; TbPYK enzyme, Kinase-Glo Plus ATP luminescence, 45 min; Potency, µM (titrated, usually from 76.8 µM), most hits filed as inhibitors; 410,000 compounds, 0.12% hits; active means well fitted curve in the direction sought with a large enough effect; inconclusive means small, poorly fitted or top-dose-only effect, or another doubt; inactive means no such curve, though single readings can be large; an effect the other way counts as inactive or inconclusive; further: nearly all actives have a fitted effect of over 50% in size
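Readout: single end-point luminescence (Kinase-Glo Plus, 10 min). Reaction conditions were TbPYK/substrate plus 130 uM ADP, 45 min at RT, pH 7.2 TEA buffer. No-enzyme wells served as controls, and data were normalized before concentration-response fitting.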
NS1 inh: inhibitors of influenza NS1 protein function | Potency, µM (doses to about 46.1 µM) | 270,000 compounds, 0.4% hits | AID 2326; further: actives are rising curves; nearly all actives have a fitted effect of over 50% in size
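Read-out: OD600 growth recovery of NS1-expressing budding yeast. Cells grown overnight at 30C in -URA glucose medium, washed, resuspended and diluted 1:100 in 2% galactose assay medium, pH 6.0. Same strain lacking NS1 served as positive control.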
Shiga toxin inh: blocks Shiga toxin action in Vero cells; Vero cells, Shiga toxin protein synthesis inhibition reporter; inhibition, % at 38.7 µM; 290,000 compounds, 9.2% hits; AID 2315; in the data active means inhibition mostly above about 28%, no sharp cut-off; inactive means mostly below about 43%
Numbers stand for hits. Unless noted, the call rests on the fitted dose curve.

For O=C(Nc1ccc(Cl)cc1)Nc1ccc(Cl)c(Cl)c1 the results were SARS PLpro yeast inactive and TbPYK inhibitor inactive.
`CN(C)c1ncc2ncc(=O)n(CCC#N)c2n1` gave TbPYK inhibitor inactive.
Screening NNC(=O)c1ccc(COc2ccc3c(c2)CCC3)cc1 returned SARS PLpro yeast inactive, CHX counter inactive, LmPK inhibitor inactive, TbPYK inhibitor inactive, NS1 inh inactive and Shiga toxin inh inactive.
Cc1ccc(NS(=O)(=O)c2ccc(C(=O)N3CCN(S(=O)(=O)c4ccccc4)CC3)cc2)cc1 was read as SARS PLpro yeast inactive and TbPYK inhibitor inactive.
For O=C(NC1CCCCCC1)c1ccc(Br)o1 the results were SARS PLpro yeast inactive, CHX counter inactive, LmPK inhibitor inactive, TbPYK inhibitor inactive, NS1 inh inactive and Shiga toxin inh inactive.
`CC(Oc1ccccc1)C(=O)Nc1nc2ccc(S(N)(=O)=O)cc2s1` (centres undefined) gave TbPYK inhibitor inactive.
Cc1ccccc1-c1ccc(Nc2ccc(N3CCOCC3)cc2)nn1 was read as SARS PLpro yeast inactive, CHX counter 29.4, LmPK inhibitor inactive, TbPYK inhibitor inactive, NS1 inh inactive and Shiga toxin inh inactive.
`NC(=O)c1cc(S(=O)(=O)Nc2ccccc2)cs1` gave SARS PLpro yeast inactive, CHX counter inactive, LmPK inhibitor inactive, TbPYK inhibitor inactive, NS1 inh inactive and Shiga toxin inh inactive.
`O=C1CCC/C1=C/Nc1ccc(Cl)cc1` gave SARS PLpro yeast inactive, CHX counter 30.5, LmPK inhibitor inactive, TbPYK inhibitor inactive and Shiga toxin inh 71.7.
Screening N#C/C(=C\c1ccccn1)c1ccccn1 returned SARS PLpro yeast inactive, CHX counter 33, LmPK inhibitor inactive, TbPYK inhibitor inactive, NS1 inh inactive and Shiga toxin inh 61.
Screening Cc1cccc(NC(=S)Nc2ccc(N3CCOCC3)cc2)c1C returned SARS PLpro yeast inactive, CHX counter 13, LmPK inhibitor inactive, TbPYK inhibitor inactive, NS1 inh inconclusive and Shiga toxin inh inactive.
For Cc1nn(C)cc1/C=N/NC(=S)Nc1ccccc1 the results were SARS PLpro yeast inactive, CHX counter 71, LmPK inhibitor inactive, TbPYK inhibitor inconclusive, NS1 inh inactive and Shiga toxin inh 175.
For COc1c(O)cc2c(c1O)[C@@H]1O[C@@H](CO)[C@@H](O)[C@@H](O)[C@@H]1OC2=O the results were TbPYK inhibitor inactive.
`Nc1[nH]c2cc([N+](=O)[O-])ccc2c1-c1ccccn1` gave SARS PLpro yeast inactive, CHX counter inactive, LmPK inhibitor inactive, TbPYK inhibitor inactive, NS1 inh inactive and Shiga toxin inh inactive.
For Cc1nc(-c2ccc(NC(=O)C3CCCCC3)cc2)cs1 the results were SARS PLpro yeast inactive, CHX counter 43, LmPK inhibitor inactive, TbPYK inhibitor inactive, NS1 inh inactive and Shiga toxin inh 137.
For O=C(Cc1cccc(Cl)c1)Nc1ccc(Br)cc1 the results were SARS PLpro yeast inactive, CHX counter 17, LmPK inhibitor inactive, TbPYK inhibitor inactive, NS1 inh inactive and Shiga toxin inh inactive.
O=C(NC12CC3CC(CC(C3)C1)C2)c1cccc(OC(F)F)c1 was read as SARS PLpro yeast inactive, CHX counter 42, LmPK inhibitor inactive, TbPYK inhibitor inactive, NS1 inh inactive and Shiga toxin inh 72.
For c1ccc(Cc2nnc(-c3ccccc3)o2)cc1 the results were SARS PLpro yeast inactive, CHX counter inactive, LmPK inhibitor inactive, TbPYK inhibitor inactive, NS1 inh inconclusive and Shiga toxin inh inactive.
For N#CC1=C2SC=C(c3ccc(Br)cc3)N2CCCC1=O the results were SARS PLpro yeast inactive, CHX counter 44, LmPK inhibitor inactive, TbPYK inhibitor inactive and Shiga toxin inh 118.
For COC(=O)c1cc(Nc2cc(C)c3c(O)cccc3n2)cc(C(=O)OC)c1 the results were SARS PLpro yeast inactive, CHX counter 16, LmPK inhibitor inactive, TbPYK inhibitor inactive, NS1 inh inactive and Shiga toxin inh inactive.
Screening Cc1ccc(NC(=O)c2cc3nc(C)cc(C)n3n2)cc1 returned SARS PLpro yeast inactive, CHX counter 46.8, LmPK inhibitor inactive, TbPYK inhibitor inactive, NS1 inh inactive and Shiga toxin inh 101.2.
Screening CC(C)(C)c1cc(N2CCOCC2)n2ncc(-c3ccc(Cl)cc3)c2n1 returned SARS PLpro yeast inactive, CHX counter 30.6, LmPK inhibitor inactive, TbPYK inhibitor inactive, NS1 inh inactive and Shiga toxin inh inactive.
Screening Cc1cc2ccccc2c(=O)[nH]1 returned SARS PLpro yeast inactive, CHX counter inactive, LmPK inhibitor inactive, TbPYK inhibitor inactive, NS1 inh inactive and Shiga toxin inh inactive.
For Cc1ccc(S(=O)(=O)N2CCCCC2)cc1C(=O)N1C(C)CCCC1C (centres undefined) the results were SARS PLpro yeast inactive and TbPYK inhibitor inactive.
For S=C(N/N=C/c1ccc2c(c1)OCO2)NC1CC2CCC1C2 (centres undefined) the results were SARS PLpro yeast inactive, CHX counter 35, LmPK inhibitor inactive, TbPYK inhibitor inactive, NS1 inh inactive and Shiga toxin inh 63.
`Cc1ccc(N2C(=O)c3ccccc3C2C(=O)c2ccc(O)cc2O)cc1` (centres undefined) gave SARS PLpro yeast inactive, CHX counter inactive, LmPK inhibitor inactive, TbPYK inhibitor inactive, NS1 inh inactive and Shiga toxin inh inactive.
`O=C(Nc1ccnn1C1CCN(C(=O)CCc2ccc(F)cc2)CC1)C1CCOC1` (centres undefined) gave SARS PLpro yeast inactive, CHX counter 20, LmPK inhibitor inactive, TbPYK inhibitor inactive, NS1 inh inactive and Shiga toxin inh inactive.
Screening Cc1ccccc1Nc1nc(N)nc(-c2oc3ccccc3c2C)n1 returned SARS PLpro yeast inactive, CHX counter 64, LmPK inhibitor inactive, TbPYK inhibitor inactive, NS1 inh inactive and Shiga toxin inh 122.
Screening Cc1cccc(OCc2cc(=O)n3c4c(sc3n2)CCCC4)c1C returned TbPYK inhibitor inactive.
CC(C)c1ccc(NC(=O)COc2ccccc2)cc1 was read as SARS PLpro yeast inactive, CHX counter 48.6, LmPK inhibitor inactive, TbPYK inhibitor inactive, NS1 inh inactive and Shiga toxin inh 62.3.
`Cc1ccc(C(=O)Nc2nc3ccc(S(=O)(=O)N4CCCC4)cc3s2)cc1` gave TbPYK inhibitor inactive.
Screening O=C(CCSc1ccccc1)NC1CCCCCC1 returned SARS PLpro yeast inactive, CHX counter 33.1, LmPK inhibitor inactive, TbPYK inhibitor inactive, NS1 inh inactive and Shiga toxin inh 98.0.
Screening Cc1cccc(OCCn2nnc3sc4c(c3c2=O)CCCC4)c1 returned TbPYK inhibitor inactive.
